Most compounds without a hit are left out; they make up all but 3.5% or so of the library.
MITF inh: blocks human microphthalmia-associated transcription factor; AlphaScreen MITF homodimerization, bead proximity signal; inhibition, % at 2.6 µM; 650,000 tested, 0.91% active; in the data active means inhibition above about 50%;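 further: 0% = vehicle wells with protein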
GPR151 ag: activates the human receptor GPR151 | activation, % at 11.2 µM | 650,000 tested, 1% active | AID 1508602 | PathHunter beta-arrestin GPR151 cells, luminescence; in the data active means activation above about 4.9%;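 further: 0% = median of compound wells and 100% = cells with positive control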
TEAD-YAP inh: TEAD-YAP interaction inhibition; HEK-TIYL cells, TEAD-Gal4/YAP UAS-luciferase luminescence; inhibition, % at 9.12 µM; 640,000 tested, 1.4% active; AID 1259422; in the data active means inhibition above about 32%;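 further: 0% = median of test compound wells and 100% = reference inhibitor wells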
FBW7 act: activators of human E3 ligase FBW7 | Q969H0 | AlphaScreen FBW7–phospho-cyclin E peptide binding, activator screen | normalized activity (activation), % at 26.1 µM | 650,000 tested, 0.13% active | AID 1259310; in the data active means normalized activity above about 1.9%;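 further: purified mutant Fbw7 with reduced substrate affinity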
Target sequence (Q969H0 whole entry, looked up): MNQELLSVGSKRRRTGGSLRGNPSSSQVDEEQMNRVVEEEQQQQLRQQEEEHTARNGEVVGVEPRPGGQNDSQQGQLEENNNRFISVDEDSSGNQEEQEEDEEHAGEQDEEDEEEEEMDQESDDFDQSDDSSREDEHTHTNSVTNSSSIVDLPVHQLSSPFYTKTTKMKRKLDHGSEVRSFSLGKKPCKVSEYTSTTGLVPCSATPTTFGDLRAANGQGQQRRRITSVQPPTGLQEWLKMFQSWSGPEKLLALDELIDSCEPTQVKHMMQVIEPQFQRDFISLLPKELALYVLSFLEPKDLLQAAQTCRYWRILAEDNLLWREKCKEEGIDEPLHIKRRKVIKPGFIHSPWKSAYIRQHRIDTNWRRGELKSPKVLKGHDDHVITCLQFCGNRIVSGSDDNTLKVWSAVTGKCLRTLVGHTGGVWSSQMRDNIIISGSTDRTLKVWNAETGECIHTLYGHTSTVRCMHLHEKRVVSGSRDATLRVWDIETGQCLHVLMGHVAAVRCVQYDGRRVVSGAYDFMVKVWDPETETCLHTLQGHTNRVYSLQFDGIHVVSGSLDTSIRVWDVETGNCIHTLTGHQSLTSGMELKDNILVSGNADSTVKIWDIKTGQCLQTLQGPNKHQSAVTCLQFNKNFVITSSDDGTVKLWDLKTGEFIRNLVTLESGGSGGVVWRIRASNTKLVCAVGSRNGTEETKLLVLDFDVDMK
Active calls of the source: *; ! = a repeat was not active.

COCCOC(=O)C1=C(N)OC(C)=C(C(=O)OC)C12C(=O)Nc1ccc(Br)cc12 (stereo not drawn) was read as MITF inh 13.9, GPR151 ag -0.7, TEAD-YAP inh -2.8 and FBW7 act 0.1.
Screening COc1ccc(-n2c(C)nc3ccc(I)cc3c2=O)cc1 returned MITF inh 1.2, GPR151 ag -0.7, TEAD-YAP inh -6.4 and FBW7 act -0.1.
For CC(=O)O[C@H]1CC[C@]2(C=O)C3CC[C@]4(C)[C@@H](C5=CC(=O)OC5)CC[C@]4(O)[C@@H]3CC[C@]2(O)C1 (stereo partly drawn) the results were MITF inh 4.6, GPR151 ag 0.0, TEAD-YAP inh 102.2* and FBW7 act 0.0.
Screening COc1cc2c(cc1OC)[C@@H]1C(=O)c3ccc4c(c3O[C@@H]1CO2)C[C@H](C(C)C)O4 returned MITF inh 12.8, GPR151 ag 2.4, TEAD-YAP inh 67.9* and FBW7 act 0.1.
For COc1cccc(CN2CCN(c3ccccc3)CC2)c1 the results were MITF inh 34.9, GPR151 ag -0.6, TEAD-YAP inh 5.2 and FBW7 act -0.2.
CCOC(=O)c1nc2ccccc2c(=O)n1-c1ccc(Br)cc1 was read as MITF inh -6.7, GPR151 ag 0.5, TEAD-YAP inh -5.7 and FBW7 act -0.2.
Screening CC(=O)OC1CC[C@@]2(C)C(CCC3C2CC[C@]2(C)C(C4=CC(=O)OC4)C(OC(C)=O)CC32O)C1 (stereo partly drawn) returned MITF inh -23.9, GPR151 ag 2.3, TEAD-YAP inh 99.5* and FBW7 act 0.2.
`CCN(CC)C(=O)c1ccc(NC(=O)CN2CCCCC2)cc1` gave MITF inh 12.2, GPR151 ag -1.4, TEAD-YAP inh -3.0 and FBW7 act 0.1.
`COc1ccc(N2C(=O)NC(=O)/C(=C/c3ccc(Br)o3)C2=O)cc1` gave MITF inh 72.6*, GPR151 ag 2.6, TEAD-YAP inh 2.5 and FBW7 act -0.1.
CCCCNCC1OCc2ccccc2CO1 was read as MITF inh 8.3, GPR151 ag 3.8, TEAD-YAP inh -10.2 and FBW7 act 0.0.
Cc1ccc(C)c(NP(=O)(OCC(F)(F)F)OCC(F)(F)F)c1 was read as MITF inh 22.7, GPR151 ag 0.5, TEAD-YAP inh 7.3 and FBW7 act 1.7.
`CCN(CC)c1ccc(N=Cc2c(O)[nH]c(=O)[nH]c2=O)cc1` gave MITF inh 65.6*, GPR151 ag -1.3, TEAD-YAP inh 14.5 and FBW7 act -0.5.
For O=C1NC(=S)N(c2ccc(F)cc2)C(=O)/C1=C/c1ccco1 the results were MITF inh 63.2*, GPR151 ag -0.3, TEAD-YAP inh -4.8 and FBW7 act -1.0.
For COc1ccc(C2NCc3ccc4c(c3-n3cccc32)OCO4)cc1O (stereo not drawn) the results were MITF inh 4.7, GPR151 ag 1.2, TEAD-YAP inh 56.3* and FBW7 act -0.1.
For c1csc(CCN2CCc3nc4ccncc4cc3C2)c1 the results were MITF inh 7.9, GPR151 ag 0.0, TEAD-YAP inh 3.4 and FBW7 act 0.3.
`CC(C)COc1ccc(/C=C/[N+](=O)[O-])cc1Br` gave MITF inh -18.4, GPR151 ag 0.5, TEAD-YAP inh 12.6 and FBW7 act 0.0.
`CCOc1ccc(C(=O)C(CN2CCCC2)c2ccccc2)cc1` (stereo not drawn) gave MITF inh -21.6, GPR151 ag 0.3, TEAD-YAP inh 4.3 and FBW7 act 0.3.
For O=c1c2ccccc2nc(/C=C/c2ccc([N+](=O)[O-])o2)n1-c1cccc(O)c1 the results were MITF inh 3.2, GPR151 ag -0.4, TEAD-YAP inh 34.3* and FBW7 act -0.1.
`CN(C(=O)Cc1ccccc1)[C@H](CN1CCCC1)c1ccccc1` gave MITF inh 2.4, GPR151 ag 0.0 and FBW7 act 1.9*.
Screening CCN1CCN(C(=O)COc2cccc(Br)c2)CC1 returned MITF inh -8.2, GPR151 ag 1.7, TEAD-YAP inh -8.3 and FBW7 act 0.0.
For CC(=O)NC1C(OC2OC(CC(O)C3OC(n4ccc(=O)[nH]c4=O)C(O)C3O)C(O)C(O)C2NC(=O)/C=C\CCCCCCCCCC(C)C)OC(CO)C(O)C1O (stereo not drawn) the results were MITF inh -2.6, GPR151 ag 0.1, TEAD-YAP inh 64.4* and FBW7 act 0.1.
`CC(C)(C)CN1CCN(Cc2c(F)cccc2F)CC1CCO` (stereo not drawn) gave MITF inh -7.0, GPR151 ag 0.4, TEAD-YAP inh -9.2 and FBW7 act -0.1.
For Cc1cc(/C=C2\C(=O)NC(=O)N(C)C2=O)c(C)n1-c1cccc(C(=O)O)c1 the results were MITF inh 36.3, GPR151 ag -0.6, TEAD-YAP inh -5.8 and FBW7 act -1.0.
`COc1ccc(OC)c(CN2CCN(c3ccccc3)CC2)c1` gave MITF inh 45.8, GPR151 ag -0.9, TEAD-YAP inh 3.2 and FBW7 act 0.0.
For C[CH2][Hg][S]c1ccccc1C(=O)O the results were MITF inh -5.5, GPR151 ag 3.7, TEAD-YAP inh 73.6* and FBW7 act -0.1.
`O=P(OC(c1ccc(F)cc1)C(F)(F)F)(c1ccccc1)c1ccccc1` (stereo not drawn) gave MITF inh 6.1, GPR151 ag -0.4, TEAD-YAP inh 1.1 and FBW7 act -0.1.
For CC(C)C(=O)NC(Oc1ccc([N+](=O)[O-])cc1[N+](=O)[O-])C(Cl)(Cl)Cl (stereo not drawn) the results were MITF inh 8.9, GPR151 ag 0.0, TEAD-YAP inh 2.1 and FBW7 act 0.2.
`O=c1[nH]c(N2CCNCC2)nc2c1CCCCC2` gave MITF inh 12.5, GPR151 ag -0.7, TEAD-YAP inh -1.2 and FBW7 act 0.2.
Screening C/C=C(/C)C(=O)O[C@H]1C(C)=C2[C@H]([C@@H]1OC(=O)CCCCCCC)[C@@](C)(OC(C)=O)C[C@H](OC(=O)CCC)[C@@]1(O)[C@H]2OC(=O)[C@@]1(C)O returned MITF inh 11.1, GPR151 ag 0.1, TEAD-YAP inh 57.0* and FBW7 act 0.2.
CC(C)NC(=O)c1cn(CC2CCCCC2)cc(C(=O)N(C)C(C)c2nccs2)c1=O (stereo not drawn) was read as MITF inh -0.3, GPR151 ag -0.8, TEAD-YAP inh -3.5 and FBW7 act -0.1.
`O=C1NC(=S)N(c2ccccc2)C(=O)/C1=C/c1ccco1` gave MITF inh 66.3*, GPR151 ag 3.1, TEAD-YAP inh 8.8 and FBW7 act -0.7.
Cc1cccc(N2CCN(C(=O)CCc3nc(C4=CCN(C)CC4)no3)CC2C)c1 (stereo not drawn) was read as MITF inh 23.8, GPR151 ag -0.3, TEAD-YAP inh 13.0 and FBW7 act 4.1*.
Screening CC[C@@]1(O)C(=O)OCc2c1cc1n(c2=O)Cc2cc3ccccc3nc2-1 returned MITF inh 8.1, GPR151 ag -0.2, TEAD-YAP inh 75.9* and FBW7 act 0.2.
Screening C=C(C)[C@H]1Cc2c(ccc3c2O[C@@H]2COc4cc(OC)c(OC)cc4[C@@H]2C3=O)O1 returned MITF inh 22.0, GPR151 ag -0.5, TEAD-YAP inh 70.4* and FBW7 act -0.2.

Compound activity from PubChem.
